Assay outcomes from PubChem.
An excerpt weighted towards active compounds, which were near 0.52% of everything screened.
Sa helicase inh – inhibitors of S. aureus replicative helicase, primary screen, biochemical, fluorescence unwinding readout; replicative DNA helicase (DnaC/DnaB), Staphylococcus aureus; purified S. aureus helicase, fluorescence unwinding assay; inhibition, % (concentration not given with the values); 120,000 tested, 0.05% active; AID 485395, 2010; in the data active means inhibition above about 25%, passing the limit was not always enough;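 further: 0% = mean of negative control wells and 100% = mean of positive control wells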
Sa growth 42C – S. aureus growth inhibition at 42 and 30 °C, primary screen, LtaS inhibitor project, RN4220, two temperatures. OD600, 20 h, 42 °C; hits give low values. 170,000 tested, 0.53% active. relative growth, % (test concentration not listed);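 active means relative growth at most 50% at the other temperature and 20+ points below 30 °C, or under 10% at both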
Numbers without * were called inactive; . = not tested or not shown.

SMILES	Sa helicase inh	Sa growth 42C
N=C1/C(=C2\Nc3ccccc3S2)CC(=O)N1Cc1ccco1	-24	41
C=CCn1c(SCC(=O)NC(=O)NC)nnc1-c1ccc(Cl)cc1Cl	4	96
Nc1ccn([C@@H]2O[C@H](CO)[C@@H](O)C2(F)F)c(=O)n1	.	0.3*
CCC(C)S(=O)(=O)c1oc(-c2cccs2)nc1S(=O)(=O)c1ccccc1 (configuration not stated)	.	3.7*
Cc1c(OC2CCCCC2=O)ccc2c(-c3ccccc3)cc(=O)oc12 (configuration not stated)	5	116
CCCCN1C(C(=O)c2ccccc2)=C(OC(=O)CC)c2ccccc2S1(=O)=O	.	8.2*
CCOc1ccc(NC(=O)CCNc2ccccc2OC)cc1	-10	82
Cc1cccn2c(=O)c3cc(C(=O)NC(C)c4ccccc4)c(=N)n(CCCN4CCOCC4)c3nc12 (configuration not stated)	7	99
CC(=O)Nc1ccc(S(=O)(=O)Nc2ccc([N+](=O)[O-])cc2)cc1	.	77
CC1CCCCN1C(=S)NC(=O)c1ccccc1Cl (configuration not stated)	-14	110
Cn1ccccc1=S	-2	101
CCN(CC)CCC1S(=O)(=O)C(C(=O)OC)C(c2ccc(OC)cc2)C(C(=O)OC)S1(=O)=O (configuration not stated)	-12	93
CC(C(=O)Nc1nc2ccc(S(=O)(=O)N3CCOCC3)cc2s1)N1C(=O)c2ccccc2C1=O (configuration not stated)	8	93
CCCCOc1ccc(C(=O)OCC2CCCN3CCCCC23)cc1OC (configuration not stated)	13	43*
COc1ccc(CCNC(=O)Cc2noc3ccccc23)c(OC)c1	-2	109
O=C(/C=C/C(=O)c1ccccc1)c1ccccc1	32	-0.4*
CC(NC(=O)c1ccc(C(C)(C)C)cc1)c1ccncc1 (configuration not stated)	23	102
COc1ccc(/C=C(\C#N)c2ccc(C)cc2)cc1	.	44*
CCS(=O)(=O)c1nc(S(=O)(=O)c2ccc(Cl)cc2)c(NCC2CCCO2)s1 (configuration not stated)	16	85
COc1cccc(Cn2nnc3c(=O)[nH]c(C4CCN(C(=O)c5ccccc5Cl)CC4)nc32)c1	.	0.4*
Cc1cc(C)cc(N(CC(=O)N=Nc2c(O)[nH]c3ccccc23)S(C)(=O)=O)c1	-6	92
S=c1[nH]nc(-c2ccc3c(c2)OCO3)o1	8	36*
COc1ccccc1C(CC(=O)N1CCCC1)c1ccc2c(c1)OCO2 (configuration not stated)	1	92
COc1ccc(Cl)cc1NC(=O)Cc1coc2cc(C)cc(C)c12	-7	111
CC(C)CN(CC(C)C)S(=O)(=O)c1ccc(C(=O)Nc2nnc(-c3ccccn3)o2)cc1	4	83
SMILES	Sa helicase inh	Sa growth 42C
Cc1oc2c(c1C(=O)NC1CCCCC1)C(=O)c1ccccc1C2=O	-2	8.8*
O=C1C2SCCN2C(=S)N1c1cccc(C(F)(F)F)c1 (configuration not stated)	.	46*
O=C(NCc1cccnc1)/C(=C\c1cccc(Oc2ccccc2)c1)S(=O)(=O)c1ccccc1	17	-1.3*
O=S(c1c(F)c(F)c(F)c(F)c1F)c1c(F)c(F)c(F)c(F)c1F	21	0.7*
N=c1c2c(-c3ccccc3)c(-c3ccccc3)n(Cc3ccco3)c2ncn1CCCN1CCOCC1	13	89
CC(C)(C)OC(=O)N1CCC(c2nc3c(nnn3Cc3ccccc3Cl)c(=O)[nH]2)CC1	0	0.3*
CCc1[nH]c(=S)c(C#N)c(-c2ccccc2)c1C(=O)OC	2	122
CC[n+]1ccc(C)c2ccccc21	2	99
COc1ccc(-c2nc3c(=O)n(C)c(=O)nc-3n(C)n2)cc1OC	-1	53
Cc1ccc(-c2cc(C(F)F)nc(S(C)(=O)=O)n2)cc1	3	36*
CNc1ccc2cccc(O)c2n1	13	0.4*
O=C(CN1CCN(c2ccccc2Cl)CC1)NCC(F)(F)F	-13	100
N#CCn1c2ccc(Cl)cc2c2nc3ccccc3nc21	7	95
OC1CCCCC1c1ccccn1 (configuration not stated)	-14	.
CCn1cnc2cc(NCc3cccc(OC)c3)ccc21	40	83
CCS(=O)(=O)c1ncc(Cl)c(C(=O)N(Cc2ccccc2)c2ccc(OC)cc2)n1	.	5.0*
Nc1cccnc1Nc1ccccc1	-62	6.4*
O=C(CC1CCCCC1)Nc1ccc2c(c1)OCCO2	15	73
Nc1c(C(=O)c2ccc(Cl)s2)sc2c1c(=O)[nH]c(=O)n2Cc1cccs1	-9	96
Cn1c(-c2ccccc2)nn(CN2CCC(C(N)=O)CC2)c1=S	2	89
CCCCC1CCC(C(=O)Nc2nonc2C)CC1 (configuration not stated)	-24	94
Cc1ccc(OCCn2cccc2/C=C2\C(=N)N3N=C(N4CCCC4)SC3=NC2=O)c(C)c1	-4	91
COc1ccc(OC(=O)c2cc(-c3ccc4c(c3)OCCO4)on2)cc1	.	97
O=C1C(Sc2ncn[nH]2)=C/C(=N/S(=O)(=O)c2ccc(Cl)cc2)c2ccccc21	24	1.2*
C=CCNC(=O)c1c(N)n(/N=C/c2ccccc2O)c2nc3ccccc3nc12	9	99
SMILES	Sa helicase inh	Sa growth 42C
CC(OC(=O)/C=C/c1cccc(Cl)c1)C(=O)N1CCN(C(=O)c2ccco2)CC1 (configuration not stated)	-9	103
O=S(=O)(NCC(O)CN1CCOCC1)c1ccc2ccccc2c1 (configuration not stated)	35	91
O=C(CN(CCO)CC(=O)Nc1ccc(C(F)(F)F)cc1)Nc1ccc(C(F)(F)F)cc1	9	102
O=c1[nH]cc(F)c(=O)[nH]1	.	-0.5*
CC1c2cccc(O)c2CC2=C(O)C3(O)C(O)=C(C(N)=O)C(=O)C(N(C)C)C3C(O)C21 (configuration not stated)	11	11
O=S(=O)(Nc1ccccc1Cl)c1ccc2[nH]c(=S)oc2c1	16	83
Cc1[nH]c2ccc(C(=O)NC3CC3)cc2c1C	2	115
O=C(N[C@H](CO)[C@H](O)c1ccc([N+](=O)[O-])cc1)C(Cl)Cl	.	-0.1*
COC(=O)c1sc(S(C)(=O)=O)c(C#N)c1-c1cccs1	-38	0.2*
O=C(Nc1cccc(Cl)c1)c1c(NC(=O)C(F)(F)F)sc2c1CCCC2	.	-1.2*
CCOc1ccccc1C(=O)Nc1ccc(-c2ccc3nncn3n2)cc1	0	101
CC(NC(=O)/C=C/c1cccc2ccccc12)c1ccccc1 (configuration not stated)	-12	99
CCCCSc1nc2c(c(C(F)(F)F)c1C#N)CCC2	9	109
COc1cccc(NC(=O)Cn2ccc3c(OC)cccc3c2=O)c1	-2	98
Cc1nn(C2CCS(=O)(=O)C2)c2nc(C3CC3)cc(C(=O)OCC#N)c12 (configuration not stated)	-4	92
O=C(Nc1ccccc1Cl)c1ccccc1O	5	19
CN(C1CCCCC1)S(=O)(=O)c1ccc2c(c1)c(=O)c(C(=O)N1CCCCC1)cn2C	-12	99
NC(=O)c1cc(S(=O)(=O)NCCN2CCc3ccccc3C2)cs1	4	100
CCn1c(O)c(N=NC(N)=S)c2ccccc21	9	64
Clc1ccc(-c2cnc3nonc3n2)cc1	15	0.0*
CCCCCOc1ccc(/C=C/C(=O)N(CCO)CCO)cc1	-9	79
N#Cc1c(Cl)nc(Cl)c(Cl)c1Cl	-3	66
Cc1sc2ncnc(SCC(=O)c3ccc4c(c3)OCCO4)c2c1C	12	.
COc1ccc(OC)c(NC(=O)c2nc(S(=O)(=O)Cc3ccc(F)cc3)ncc2Cl)c1	.	-1.1*
O=C1/C(=C/c2cccnc2)c2ccccc2N1c1ccccc1	14	8.4*
CCc1nnc(NC(=O)c2ccc(S(=O)(=O)N3CC(C)CC(C)C3)cc2)o1 (configuration not stated)	6	9.0*
Cc1oc2c(c1C(=O)NCc1ccccc1)C(=O)c1ccccc1C2=O	2	20
